Reference: article PMC4336329 (PLoS ONE, 2015)
Among all 310,000 compounds or so, about 14,000 (4.5%) showed an effect of 50% or more. Effects have a minus sign here. The full list was thinned out, with strong results kept by preference.

The compounds below were run against human ether-à-go-go-related gene (hERG) potassium channel (human, UniProt Q12809) (assay: primary screen, population patch clamp on CHO cells stably expressing hERG; higher = less effect of the substance).
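Note: peak tail current of the secondary pulse compared with the same well before compound.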

Sequence of human ether-à-go-go-related gene (hERG) potassium channel (Q12809 whole entry, looked up): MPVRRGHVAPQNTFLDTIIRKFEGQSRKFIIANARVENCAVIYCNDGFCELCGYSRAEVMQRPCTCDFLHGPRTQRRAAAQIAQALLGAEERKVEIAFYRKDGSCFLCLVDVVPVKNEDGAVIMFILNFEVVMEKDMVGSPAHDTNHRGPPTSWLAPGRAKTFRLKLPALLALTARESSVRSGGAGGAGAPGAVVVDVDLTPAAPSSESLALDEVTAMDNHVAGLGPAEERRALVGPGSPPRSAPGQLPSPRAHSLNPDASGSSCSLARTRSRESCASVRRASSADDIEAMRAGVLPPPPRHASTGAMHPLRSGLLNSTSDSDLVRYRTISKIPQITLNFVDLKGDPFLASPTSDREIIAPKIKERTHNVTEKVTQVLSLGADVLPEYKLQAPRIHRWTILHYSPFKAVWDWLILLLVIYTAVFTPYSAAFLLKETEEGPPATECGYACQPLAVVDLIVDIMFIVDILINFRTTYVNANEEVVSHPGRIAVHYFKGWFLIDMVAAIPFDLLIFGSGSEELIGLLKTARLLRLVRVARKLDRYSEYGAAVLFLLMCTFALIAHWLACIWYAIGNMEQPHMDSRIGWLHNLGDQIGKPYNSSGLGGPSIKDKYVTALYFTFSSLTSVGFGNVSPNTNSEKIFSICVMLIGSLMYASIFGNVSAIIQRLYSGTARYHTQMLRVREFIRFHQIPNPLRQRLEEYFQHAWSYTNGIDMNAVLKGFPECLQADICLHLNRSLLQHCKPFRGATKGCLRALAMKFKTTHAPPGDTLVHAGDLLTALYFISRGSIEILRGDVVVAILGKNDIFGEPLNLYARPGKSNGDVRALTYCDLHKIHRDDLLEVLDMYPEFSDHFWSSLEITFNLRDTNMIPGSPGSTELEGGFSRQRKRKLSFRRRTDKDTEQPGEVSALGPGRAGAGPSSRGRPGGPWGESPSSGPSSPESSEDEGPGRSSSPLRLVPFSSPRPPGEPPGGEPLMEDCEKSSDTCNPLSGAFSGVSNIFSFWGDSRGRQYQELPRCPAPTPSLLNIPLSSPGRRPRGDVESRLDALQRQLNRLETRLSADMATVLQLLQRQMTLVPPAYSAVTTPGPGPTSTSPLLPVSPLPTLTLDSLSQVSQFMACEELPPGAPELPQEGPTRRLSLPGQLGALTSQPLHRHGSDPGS

Structure (SMILES)	hERG current change (%, negative = inhibition) at 10uM [%]
CC1=Nn2c(nnc2-c2n[nH]c3c2CCC3)SC1	8.18
COc1ccccc1NC(=O)NNC(=O)C(C)Oc1ccc2ccccc2c1 (stereo not shown)	9.36
Cc1ccc(S(=O)(=O)N(C(=O)c2ccncc2)c2ccc(OC(=O)c3ccncc3)cc2)c(C)c1	-0.914
CC(C)CCNC(=O)C1CCN(S(=O)(=O)c2ccc3c(c2)CC(C)N3C(=O)C2CCC2)CC1 (stereo not shown)	-12.7
Cc1ccc(NC(=O)N2CCCCC2)cc1NC(=O)N1CCCCC1	16.5
CCCNC(=S)N1CCC(C(=O)c2ccc3c(c2)OCCO3)CC1	-28.9
COc1cccc(C(=O)NCC(=O)OCC(=O)c2ccccc2)c1	2.59
CCn1cc(C(=O)OCC(=O)N2C(C)CCCC2C)c(=O)c2ccc(C)nc21 (stereo not shown)	11
Oc1cc2c(cc1CN1CCc3ccccc3C1)OCO2	-0.697
COc1ccc(/C=N\NC(=O)COc2ccccc2Cl)cc1Cn1nc(C)cc1C	8.15
CC1CCCC(C)N1C(=O)COC(=O)c1c[nH]c2ccccc12 (stereo not shown)	-5.3
CC(=O)c1c(C)oc2ccc(OCc3ccccc3)cc12	0.181
COc1ccc(/C=C/C2=NN(C)C(=O)CC2)cc1	13.4
CC(NC(=O)[C@H](C)NC(=O)c1ccco1)c1ccc(S(N)(=O)=O)cc1 (stereo partly shown)	18.9
COc1cccc(NC(=O)CN(C)C(=O)/C=C/c2cn(Cc3ccccc3)nc2-c2cccnc2)c1	-59.4
CCc1ccc(Nc2n[n+](-c3ccccc3)c(-c3ccc(SC)cc3)s2)cc1.[Cl-]	-2.72
CCC(C)(C)n1nnnc1C(c1ccc(C)cc1)N1CCSCC1 (stereo not shown)	-55.1
COCCNC(=O)c1cc(-c2ccccn2)nc2ccc(S(=O)(=O)N3CCC(C)CC3)cc12	-61.8
Cc1ccc(CN2C(=O)[C@@H]3Cc4c([nH]c5ccccc45)C(C)(C)N3C2=O)cc1	7.62
O=C(CNC(=S)N(CCCN1CCOCC1)Cc1cccs1)N1CCCC1	3.09
Cc1ccccc1C(C(=O)NC1CCCCC1)N(C(=O)CNC(=O)c1ccco1)c1cccnc1 (stereo not shown)	6.3
CCCNCCC(c1ccco1)c1ccccc1OC (stereo not shown)	-41.8
CN1C(C(=O)NCCc2cccs2)CC2Cn3c(nc4cc(Cl)c(Cl)cc43)C21 (stereo not shown)	-63.6

Structure (SMILES)	hERG current change (%, negative = inhibition) at 10uM [%]
CCOc1ccc(CCNC(=O)CCC(=O)N2CCOc3ccccc32)cc1OCC	-7.82
CCC(CC)C(=O)Nc1nnc(S(=O)(=O)N2CCCCCC2)s1	1.54
COc1ccc(-c2cc3nc(C)c(CCC(=O)NCc4ccc(F)cc4)c(C)n3n2)c(OC)c1	-60.4
Cc1nc2ccccc2c(=O)n1/N=C/c1ccc([N+](=O)[O-])o1	-53.3
O=C(NCc1ccccn1)Nc1ccccc1F	13.5
Cc1cc(C)cc(NC(=O)CN2C(=O)C3CC=CCC3C2=O)c1 (stereo not shown)	4.39
CC(=O)c1cccc(Nc2cc(C)nc3c(C)cc(C)cc23)c1.Cl	-56.1
C=CCc1ccc(OCCCCNC(C)CC)c(OC)c1.O=C(O)C(=O)O (stereo not shown)	-39.3
COc1ccc(/C=C(\NC(=O)c2ccc([N+](=O)[O-])cc2)C(=O)N2CCOCC2)cc1	-75
CCCn1cc(CN2CCCC(CNC(=O)c3ccc(F)cc3)C2)c(C)n1 (stereo not shown)	-25.5
CC(=O)N1CCN(CCN=Cc2c(O)n(-c3ccc(F)cc3)c(=S)[nH]c2=O)CC1	22.1
Cc1nn(CC(=O)Nc2ccccn2)c(C)c1Br	15.3
CC1(C)C(=O)Nc2ccccc2N1C(=O)COC(=O)c1ccc(Cl)c(S(=O)(=O)NCc2ccccc2)c1	-12.8
Cn1c2ccccc2c2ncn(Cc3ccc(F)cc3)c(=O)c21	8
O=C(Nc1cc(S(=O)(=O)N2CCOCC2)ccc1Oc1ccc(F)cc1)C1=COCCO1	-69.8
Cc1cc2cc(C#N)c(NCCNC(=S)NCCCN3CCOCC3)nc2cc1C	-24.5
CCN(CC)c1ccc(NC(=O)CN2CCN(CC(=O)Nc3ccc(OC)cc3)CC2)cc1	-74.9
CCCc1cc(=O)[nH]c(SCC(=O)NN(c2ccccc2)c2ccccc2)n1	-1.04
OCCC1CN(Cc2cnc(-c3ccc(Cl)cc3)nc2)CCN1C1CCCCC1 (stereo not shown)	-73.6
O=C(Nc1ccc(Cl)c(Cl)c1)c1cccnc1	-2.86
O=C(NCCOCCOCCNC(=O)c1ccccc1)c1ccccc1	12.7
Cc1cc(OCC(=O)NCc2ccncc2)c2c3c(c(=O)oc2c1)CCC3	-10.3
Cc1ccc(NC(=O)CCN2CC(C)OC(C)C2)cc1C.Cl (stereo not shown)	19.1

Structure (SMILES)	hERG current change (%, negative = inhibition) at 10uM [%]
CN(C)CCNC(=O)c1c(NC(=O)c2ccccc2)sc2c1CCCC2	-25.9
O=S(=O)(NC1CCN(Cc2ccccc2)CC1)c1ccc(Cl)cc1	-41.3
O=C(N/C(=C\c1ccc(Br)cc1)C(=O)N1CCOCC1)c1ccc(Br)o1	-67.1
CN(C)S(=O)(=O)c1cc(C(=O)OCCn2cnc3c2c(=O)n(C)c(=O)n3C)ccc1Cl	-39.7
Cc1cc(C)n2[nH]c(=O)c(N=Nc3cccc(C(F)(F)F)c3)c2n1	-23.8
CCCCC(=O)NC1(C(F)(F)F)NC(=O)N(C)C1=O (stereo not shown)	11.3
CCC1CN(C(=O)NCc2ccc(F)cc2)c2cc(Cl)ccc2O1 (stereo not shown)	12.5
O=c1[nH]c(CSc2nnc(COc3ccccc3)n2-c2ccccc2)nc2ccccc12	-4.92
C=C1c2ccccc2NC(=O)N1c1ccc(OC)cc1	12.8
CN(CC(=O)Nc1cccc(F)c1)C(=O)/C=C/c1ccc(Br)s1	13.2
O=C(NCCNc1ccc([N+](=O)[O-])cc1)c1ccc(Cl)cc1	-52.8
CCOC(=O)CN1C(=O)C(O)=C(C(C)=O)C1c1ccccc1 (stereo not shown)	11.3
Br.CCn1c(=N)n(CC(=O)c2ccco2)c2ccccc21	-3.75
CS(=O)(=O)Nc1ccc(C(=O)NCCSCc2ccccc2)cc1	-45.1
O=C(NCc1ccc2c(c1)OCO2)C(=O)NCC(c1ccco1)N1CCN(c2ccccc2)CC1 (stereo not shown)	16
Cc1c(CCOC(=O)C23CC4(C)CC(C)(CC(C)(C4)C2)C3)sc[n+]1CC(=O)c1ccccc1.[Br-]	-19.5
O=C(Nc1cccc(C(=O)N2CCN(c3cccc(Cl)c3)CC2)c1)c1ccccc1	4.69
CC(C)Nc1nnc(SCC(=O)N2CCN(C(=O)c3ccco3)CC2)s1	-2.72
O=C(NCc1ccccc1)c1cccc(COc2ccc(Cl)cc2)c1	5.77
Cc1ccc(CSCc2nnc(SCC(=O)N3CCN(c4ccccc4)CC3)n2C)cc1	-54
CCCN(C(=O)CSc1nc2ccccc2n1CC)C1CCS(=O)(=O)C1 (stereo not shown)	2.29
COc1cc(Cl)c(C)cc1NC(=O)CSc1ccccc1	5.58
CN(C)[C@@H]1C(=O)C(C(N)=O)=C(O)[C@@]2(O)C(=O)C3=C(O)c4c(O)cccc4[C@@](C)(O)C3[C@H](O)C12.Cl (stereo partly shown)	-1.22

Structure (SMILES)	hERG current change (%, negative = inhibition) at 10uM [%]
CCOC(=O)Cc1csc(NC(=O)CSc2nnc(Cc3csc(N)n3)n2C)n1	-1.19
COc1cc(NS(=O)(=O)c2ccc(NC(=S)NC(=O)c3sc4ccccc4c3Cl)cc2)ncn1	16.3
O=C(COc1ccccc1Cl)NCCCNC(=O)c1ccco1	2.17
COc1ccc(NC(=O)C/C(C)=N/NC(=O)COc2ccc(OC)cc2)cc1	-18.8
FC(F)Sc1ccc(-n2cc(-c3ccc(Cl)cc3)[n+]3c2CCC3)cc1.[Br-]	-74.3
CCN(C(=O)COC(=O)c1cc(-c2ccc(C)o2)nc2ccccc12)C1CCS(=O)(=O)C1 (stereo not shown)	-66.7
O=C(c1ccc([N+](=O)[O-])cc1[N+](=O)[O-])N1CCCC1	5.62
CC(C)(C)N=Cc1cc(-c2ccccc2)sc1O	-17.2
[Br-].c1ccc(-c2cn(-c3ccccc3)c3[n+]2CCCS3)cc1	-3.51
COc1ccc(-c2cc(C(=O)N3CCN(c4ccccn4)CC3)c3ccccc3n2)cc1	-5.51
COc1ccc(C(=O)Nc2ccc(Cl)cc2C(=O)NCCO)cc1	-53.8
CSc1cccc(CN2CCCC(CNC(=O)c3ccc(F)cc3)C2)c1 (stereo not shown)	-74.1
O=C(NN1C(=O)c2ccccc2NC1c1ccc([N+](=O)[O-])o1)c1ccc([N+](=O)[O-])cc1 (stereo not shown)	-65.5
CN(C)CCCN(C(=O)CCc1ccccc1)c1nc2ccc(F)cc2s1.Cl	-70.1
O=C(N/N=C/c1cccs1)c1cccc(NC(=O)c2ccc(Cl)cc2)c1	7.57
CSc1ccccc1NC(=O)c1ccc(N2CC3CC(C2)c2cccc(=O)n2C3)c(NC(=O)c2ccncc2)c1 (stereo not shown)	-30.1
Br.CC(C)CC(N)C(=O)OCc1ccc([N+](=O)[O-])cc1 (stereo not shown)	7.33
Cc1ccc(S(=O)(=O)N2CCCC(C(=O)NC3CCCC3)C2)cc1Cl (stereo not shown)	17.8
CCC(C)(C)n1nnnc1C(C(C)C)N1CCSCC1 (stereo not shown)	-61.6
Nn1c(Cc2cccc3ccccc23)nnc1SC1CCOC1=O (stereo not shown)	-0.158
COc1ccc(NC(=O)C2CCCN2S(=O)(=O)c2ccc3c(c2)CCC(=O)N3)c(OC)c1 (stereo not shown)	-16.8
Cc1cn2c(N)c(/C=C3\C=Nc4ccccc43)c(=O)nc2s1	2.43
